Records with an inconclusive call do not appear. A call without a number means that no potency is given here. Active and inactive are the calls of the source. Calls come from the whole dose curve; as a rule, active = well fitted cell-killing curve with a large enough effect in the repeat runs; inconclusive = weak or mixed curves, or effect the other way; inactive = flat fitted curve, though single readings scatter.
Columns and labels:
[1] = cAMP Responsive Elements (CRE) small molecule antagonists, cell-based qHTS assay: qHTS cell viability counter screen (AID 2060913); note: nearly all actives have a fitted effect of over 40% in size
Method in brief: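 CRE-bla HEK293T cells were seeded in assay medium with 10% dialyzed FBS, incubated 18 hrs at 37 C, then exposed to compounds plus 0.25 uM final NKH477 for 3 hrs. Viability was read by CellTiter-Glo luminescence after 30 min, in the same wells.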

[2] = cAMP Responsive Elements (CRE) small molecule agonists, cell-based qHTS assay: qHTS cell viability counter screen (AID 2060914);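 note: viability read after 3 h of compound exposure; nearly all actives have a fitted effect of over 50% in size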
Method in brief: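 Cells are seeded and incubated 18 h, treated with compounds in DMSO for 3 h, read for the bla reporter, then given CellTiter-Glo; luminescence is measured after 30 min at room temperature.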
Potency is the fitted concentration of half-maximal effect.

Structure (SMILES)	Potency [1]	Potency [2]
CC(CN1CC(=O)NC(=O)C1)N1CC(=O)NC(=O)C1 (configuration not stated)	inactive	inactive
CCCCC1CCCCC(=O)O1 (configuration not stated)	inactive	inactive
CCCC(O)C(CC)CO (configuration not stated)	inactive	inactive
NNC(=O)OCc1ccccc1	inactive	inactive
CCCCCCCC[P+](CCCCCCCC)(CCCCCCCC)CCCCCCCC	17.1 µM (active)	21.6 µM (active)
CCCCCC/C=C/CCCCCCCC(=O)O	inactive	inactive
Cc1cccc(Nc2ccccc2C(=O)O)c1C	inactive	inactive
COC(=O)OC	inactive	inactive
Nc1ccc(N=Nc2ccccc2)c(N)n1	inactive	inactive
O=c1cccccc1O	inactive	inactive
CC(COCCO)OCCO (configuration not stated)	inactive	inactive
CC(C)Cc1ccccc1	inactive	inactive
C#Cc1cccc(Nc2ncnc3cc(OCCOC)c(OCCOC)cc23)c1	inactive	inactive
CCC(C(=O)OCCN1CCOC(c2ccccc2)C1C)c1ccccc1 (configuration not stated)	inactive	inactive
NC1CCN(c2nc3c(cc2F)c(=O)c(C(=O)O)cn3-c2ccc(F)cc2F)C1 (configuration not stated)	inactive	inactive
CCCC(=O)OCC	inactive	inactive
Cc1cccc2n[nH]nc12	inactive	inactive
CC1(C)[C@@H]2CC[C@@]1(C)C(=O)C2	inactive	inactive
CCCCOC(=O)CCCCCCCC(=O)OCCCC	inactive	inactive
COc1cc(C(=O)NCCCCCC(=O)O)cc(OC)c1OC	inactive	inactive
CO[Si](CCCNCCN)(OC)OC	inactive	inactive
